Screens: PubChem, The Scripps Research Institute Molecular Screening Center
An excerpt weighted towards active compounds, which were near 2.3% of everything screened.
CHO-K1 Ca antag: M1 antagonist counterscreen hit in parental CHO-K1 cells. ATP-induced calcium, Fluo-8 fluorescence. inhibition, % at 3 µM. actives 0.6% (n = 360,000). AID 602250;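 active means inhibition above a per-plate cutoff, the plate's mean sample inhibition plus 3 SD, cut at about 24% in these data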;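 further: 0% = DMSO plus EC80 ATP and 100% = DMSO alone without ATP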
M1 antag: human M1 muscarinic receptor antagonists, primary screen, CHO-K1 cells, Fluo-8 calcium fluorescence, 1536-well; CHO-K1 hM1, ACh EC80 antagonist; Muscarinic acetylcholine receptor M1 (Homo sapiens), P11229; inhibition, % at 3 µM; actives 1.3% (n = 360,000);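 active means percent inhibition above its own plate's cutoff, namely the mean of that plate's compound wells plus 3 SD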;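 further: peak over basal fluorescence ratio during 140 s after agonist addition; 0% = ACh EC80 plus DMSO and 100% = DMSO alone without agonist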
Target sequence (P11229 whole entry, looked up): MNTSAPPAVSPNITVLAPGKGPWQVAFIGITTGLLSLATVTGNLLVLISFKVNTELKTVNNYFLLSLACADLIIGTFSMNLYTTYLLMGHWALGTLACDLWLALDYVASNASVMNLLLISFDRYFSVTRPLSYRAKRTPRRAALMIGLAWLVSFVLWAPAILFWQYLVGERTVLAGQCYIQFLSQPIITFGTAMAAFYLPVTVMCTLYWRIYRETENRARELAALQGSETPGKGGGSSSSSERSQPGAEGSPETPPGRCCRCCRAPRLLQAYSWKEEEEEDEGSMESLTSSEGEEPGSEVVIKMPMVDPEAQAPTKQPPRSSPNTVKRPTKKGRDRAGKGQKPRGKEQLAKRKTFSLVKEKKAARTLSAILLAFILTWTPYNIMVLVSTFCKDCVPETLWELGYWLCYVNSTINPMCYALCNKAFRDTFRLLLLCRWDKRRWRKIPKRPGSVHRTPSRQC
M1 ag parental: counter-screen for M1 agonists: effect in parental CHO-K1 cells | AID 602248, 2012 | activation, % at 3 µM | actives 0.48% (n = 360,000) | Fluo-8 calcium fluorescence; scaled to maximal ATP response, vehicle zero; in the data active means activation above about 15%;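 further: untransfected CHO-K1 host cells lacking M1 receptor as counterscreen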
CHRM1 agonist: human M1 muscarinic receptor agonists, primary screen, Fluo-8 calcium fluorescence, CHO-K1 cells, HTS. Muscarinic acetylcholine receptor M1 (Homo sapiens), P11229. CHO-K1 hM1, agonist mode; 0% DMSO, 100% acetylcholine EC100. actives 0.33% (n = 360,000). activation, % at 3 µM. AID 588814, 2011;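 active means activation above the run's mean compound activation plus 3 SD, cut at about 16% in these data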;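 further: peak over basal fluorescence ratio within a 140 s kinetic read after compound addition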
M1 PAM: human M1 muscarinic receptor positive allosteric modulators, primary screen, CHO-K1 cells, Fluo-8 calcium fluorescence, 1536-well; AID 588819, 2011; actives 0.088% (n = 360,000); activation, % at 3 µM; CHO-K1 hM1, ACh EC20; 0% = ACh EC20, 100% = maximal ACh; in the data active means activation above about 19%, passing the limit was not always enough
CHO-K1 Ca PAM: nonselective calcium activators in parental CHO-K1 cells, primary screen, counter-screen for M1 PAM project, cell-based, Fluo-8 calcium fluorescence, full deck, 1536-well; AID 602247, 2012; ATP EC20; 0% at ATP EC20, 100% at ATP max; actives 0.02% (n = 360,000); activation, % at 3 µM;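 active means activation above the run cutoff, the mean activation of all test compounds plus 3 SD, cut at about 40% in these data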;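 further: peak over basal fluorescence ratio in a 140 s read after ATP addition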
The depositor's hits bear a star; . = no result shown.

SMILES	CHO-K1 Ca antag	M1 antag	M1 ag parental	CHRM1 agonist	M1 PAM	CHO-K1 Ca PAM
CN(C)C(CNC(=O)Cc1c(Cl)cccc1Cl)c1ccccc1 (centres undefined)	6	96*	0	-16	-37	8
CC[n+]1c(-c2ccccc2)c2cc(N)ccc2c2ccc(N)cc21	-11	-4	1	-8	-6	21
COc1ccc(Cl)cc1C(=O)C1CCCN(CCO)C1 (centres undefined)	-6	8	0	-15	11	18
COc1ccc(OCC(=O)N2CCCC(N3CCN(c4ccccc4C)CC3)C2)cc1 (centres undefined)	2	-1	2	-4	-2	-12
CC1(C)CN=C(Nc2ccc(F)c(Cl)c2)S1	-14	-10	30*	12	1	11
COC(=O)C1C(O)CC2CCC1N2C (centres undefined)	-3	1	1	-2	-1	-11
COC(=O)CC1(CC(=O)OC)C(=O)N(c2ccccc2)C(=O)N(c2ccccc2)C1=O	4	-17	1	4	17	17
O=C1Nc2ccc(Br)cc2C(c2ccccc2)=NC1O (centres undefined)	7	-3	0	2	17	-8
COC(=O)C1=C(c2ccc(F)cc2OCc2ccccc2)C[C@@H]2CC[C@H]1N2C(=O)N1CCCCC1	-7	-1	-1	-11	-6	9
O=C(Cc1ccccc1)N1CCN(Cc2ccc([N+](=O)[O-])cc2)CC1	15	17	0	-5	-11	-13
O=C1NC(=O)C(CCc2ccncc2)(Cc2ccc3c(c2)OCO3)C(=O)N1CCc1ccccc1 (centres undefined)	8	3	3	-4	2	14
Cc1ccc(N2C(=O)NC(=O)/C(=C/c3cnc(-c4ccccc4)nc3)C2=O)cc1C	1	-4	3	-5	5	7
CC(C)CNP(=S)(c1ccccc1)C(C)(C)C (centres undefined)	-9	-19	0	-6	5	18
OC(Cn1c2ccccc2c2ccccc21)C[n+]1cccc2ccccc21 (centres undefined)	-11	63*	0	-7	-22	24
CO[C@H]1C=CCCC=CC(=O)O[C@H]([C@H](C)C(=O)CCCC2CC(=O)NC(=O)C2)C(C)=C[C@@H](C)[C@@H]1O	-13	.	0	.	.	22
Oc1ccc(Cl)c(Cl)c1Cl	-8	24*	8	-2	-23	-11
O=C(Nc1ccccc1)N1CC2CC(C1)c1cccc(=O)n1C2 (centres undefined)	4	0	1	-5	-6	4
CCOC(C(=O)OCC(O)CN(CC)CC)(c1ccccc1)c1ccccc1 (centres undefined)	-11	-2	1	-6	2	17
S=C(N1CCCCCC1)N1CC1	-12	-13	1	-4	11	4
COc1ccc(C(=O)C2CCCN(Cc3ccon3)C2)cc1OC (centres undefined)	-1	3	0	-12	6	13
Clc1cccc(N2CCNCC2)c1	26*	-5	0	-3	-6	-8
CN1CCc2c(C#N)c(Cl)nc(Cl)c2C1	32*	3	0	-1	11	-17
N#Cc1ccc(NC(=O)CN2CCCC2)cc1Cl	-14	-1	3	-5	1	9
O=c1[nH]c(=O)n(CCC2=CCCCC2)c(O)c1/C=N/N1CCOCC1	25*	-4	0	-2	0	-24
O=C(O)c1ccc(-[n+]2c(-c3ccccc3)cc(-c3ccccc3)cc2-c2ccccc2)cc1	-10	-7	1	-6	9	10
SMILES	CHO-K1 Ca antag	M1 antag	M1 ag parental	CHRM1 agonist	M1 PAM	CHO-K1 Ca PAM
O=[N+]([O-])c1ccc(N2CCCCCC2)c2nonc12	53*	53*	162*	145*	-33	-20
CN1C2CCC1CC(OC(=O)c1cc(Cl)cc(Cl)c1)C2 (centres undefined)	-13	47*	2	-4	-22	32
CCC(CO)(C(=O)OC1C[N+]2(C)CCC1CC2)c1ccccc1 (centres undefined)	4	99*	0	-14	-33	3
COC(=O)C1=C(c2cc3ccccc3o2)C[C@@H]2CC[C@H]1N2C	-5	35*	0	-14	-30	5
O=C1NCN(c2ccccc2)C12CCNCC2	-20	-11	1	-10	7	17
CCC(C)N=Cc1c(O)n(-c2ccccc2)c(=O)[nH]c1=O (centres undefined)	0	0	1	-3	4	17
COc1ccc(-c2cc(-c3ccccc3)[n+](C)c(-c3ccccc3)c2)cc1	6	13	0	-12	-11	-6
CCC[N+]12CCC(CC1)C(=C(c1ccccc1)c1ccccc1)C2	-12	99*	0	-7	-25	-10
CCCOC(=O)c1ccc(-[n+]2c(-c3ccccc3)cc(-c3ccccc3)cc2-c2ccccc2)cc1	2	45*	5	-8	-27	6
C[C@](N)(CCP(=O)(O)O)C(=O)O	25*	-21	0	-2	2	-11
COC1/C=C/C=C(\C)Cc2cc(O)c(Cl)c(c2)N(C)C(=O)CC(OC(=O)C(C)C)C2(C)OC2C(C)C2CC1(O)NC(=O)O2 (centres undefined)	-9	-16	1	2	3	1
O=C(CCc1nnc2ccc(NCc3ccccc3)nn12)N1CCC2(CC1)OCCO2	7	6	0	-3	0	-11
O=C1NC(=O)N(c2ccc3c(c2)OCO3)C(=O)/C1=C\c1ccc(N2CCCCC2)o1	25*	5	3	0	-9	-9
CCN(CC)S(=O)(=O)c1cc(NC(=O)C(C)N2CC=C(c3ccccc3)CC2)ccc1C (centres undefined)	-7	37*	0	-15	-28	19
O=C(c1ccc(C(F)(F)F)cc1)C1CCCN(C2CCSCC2)C1 (centres undefined)	-12	57*	0	-14	-32	15
CC(=O)NN1C(=O)c2ccccc2NC1c1cccnc1 (centres undefined)	8	2	0	0	1	-16
CCOC(=O)[C@]12Cc3cc(Cl)ccc3[C@H]1N(C1CCCCC1)C(=O)c1cc(OC)ccc12	33*	.	4	.	.	2
